Assay results from paper PMC5227109.

Molecular target: Sister chromatid cohesion protein 2 (UniProt Q04002)
Experiment: cross-link between two proteins; cross-linking mass spectrometry

Chain of UniProt Q04002 (Q04002 whole entry): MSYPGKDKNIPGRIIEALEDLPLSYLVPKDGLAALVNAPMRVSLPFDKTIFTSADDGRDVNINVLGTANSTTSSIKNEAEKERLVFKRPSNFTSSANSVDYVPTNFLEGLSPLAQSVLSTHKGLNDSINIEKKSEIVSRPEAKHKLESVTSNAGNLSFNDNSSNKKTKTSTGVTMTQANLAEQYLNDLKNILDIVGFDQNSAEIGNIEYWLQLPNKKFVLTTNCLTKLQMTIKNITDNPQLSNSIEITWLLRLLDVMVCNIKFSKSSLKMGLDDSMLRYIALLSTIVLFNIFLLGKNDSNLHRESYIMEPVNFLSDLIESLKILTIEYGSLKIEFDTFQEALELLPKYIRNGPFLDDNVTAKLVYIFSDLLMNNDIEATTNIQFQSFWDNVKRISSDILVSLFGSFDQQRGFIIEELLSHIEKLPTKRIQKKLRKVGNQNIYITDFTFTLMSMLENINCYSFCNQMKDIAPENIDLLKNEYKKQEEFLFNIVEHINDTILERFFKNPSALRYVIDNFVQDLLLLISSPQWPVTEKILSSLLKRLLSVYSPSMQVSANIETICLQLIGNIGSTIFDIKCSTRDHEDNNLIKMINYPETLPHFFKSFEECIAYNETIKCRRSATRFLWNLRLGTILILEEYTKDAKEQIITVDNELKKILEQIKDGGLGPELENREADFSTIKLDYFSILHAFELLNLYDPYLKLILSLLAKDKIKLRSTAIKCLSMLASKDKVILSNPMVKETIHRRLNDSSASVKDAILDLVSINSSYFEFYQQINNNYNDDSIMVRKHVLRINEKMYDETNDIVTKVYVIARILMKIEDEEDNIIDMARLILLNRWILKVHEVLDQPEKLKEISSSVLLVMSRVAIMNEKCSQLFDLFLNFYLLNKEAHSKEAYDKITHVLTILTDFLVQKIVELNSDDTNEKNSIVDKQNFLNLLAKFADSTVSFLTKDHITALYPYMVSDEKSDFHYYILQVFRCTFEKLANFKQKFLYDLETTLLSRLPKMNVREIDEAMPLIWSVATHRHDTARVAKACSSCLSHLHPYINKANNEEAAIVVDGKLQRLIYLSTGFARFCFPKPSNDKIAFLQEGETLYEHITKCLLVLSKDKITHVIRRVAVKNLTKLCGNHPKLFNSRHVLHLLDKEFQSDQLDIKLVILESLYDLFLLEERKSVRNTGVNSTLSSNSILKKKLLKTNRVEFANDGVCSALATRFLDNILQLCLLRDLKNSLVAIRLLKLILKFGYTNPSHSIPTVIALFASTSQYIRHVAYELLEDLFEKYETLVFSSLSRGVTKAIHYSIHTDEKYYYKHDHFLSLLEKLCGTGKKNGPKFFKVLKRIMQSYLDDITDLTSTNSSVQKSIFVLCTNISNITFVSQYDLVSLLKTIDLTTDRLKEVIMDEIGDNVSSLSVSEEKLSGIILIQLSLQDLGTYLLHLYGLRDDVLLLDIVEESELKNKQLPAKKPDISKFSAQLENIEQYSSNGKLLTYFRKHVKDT

With “MAU2 chromatid cohesion factor homolog, P40090” the “listed as a hit” value was “yes”.
